Results published in ChEMBL document CHEMBL3988442, “University of Dundee, Small-Polar-MMV Screening Library” (2021).
The whole screen tested about 69,000 compounds, of which about 1,000 (1.4%) showed an effect of 50% or more. For the sample, strong results were picked, then their nearest neighbours and some compounds at random.

System: Leishmania donovani
Assay: Leishmania intramacrophage assay
Assay type: functional, organism-based
Set-up: scale not given: in the data most compounds retested in dose-response had high values

O=C(N1CCCC1)N1C[C@H]2CCC[C@@]2(COCc2ccccn2)C1.O=C(O)C(F)(F)F
Percent Effect (30.3 µM, […]): 12.71%

Cc1ccc(CN2CC[C@@H]3OCCN(Cc4ccncc4)[C@H]3CC2)s1.O=C(O)C(F)(F)F.O=C(O)C(F)(F)F.O=C(O)C(F)(F)F
Percent Effect (30.3 µM, […]): -14.43%

CS(=O)(=O)NCCCNC(=O)NCc1ccccc1
Percent Effect (30 µM): 13.69%

CN(C)CC(=O)N1CC2(CCN(C(=O)Nc3ccccc3)C2)C1.O=C(O)C(F)(F)F
Percent Effect (30.3 µM, […]): 27.48%

Cc1nnc([C@]23COC[C@H]2CN(Cc2cnn(C)c2)C3)o1.O=C(O)C(F)(F)F
Percent Effect (30.3 µM, […]): 10.4%

CC(O)CN1CCC(CNCc2ccccc2Cl)CC1 (stereo unspecified)
Percent Effect (30 µM): 7.148%

Cc1ccc(CNCC2CCN(CC(O)c3ccccc3)CC2)o1 (stereo unspecified)
Percent Effect (30 µM): 53.67%

CC(O)CN1CCC(CNCc2ccccc2F)CC1 (stereo unspecified)
Percent Effect (30 µM): 14.91%

COc1ccc(CNCC2CCN(CC(C)O)CC2)c2ccccc12 (stereo unspecified)
Percent Effect (30 µM, 30.03 µM): 95.94%

CC(O)CN1CCC(CNCc2ccccc2Br)CC1 (stereo unspecified)
Percent Effect (30 µM, 30.03 µM): 58.06%

CCOc1ccccc1CNCC1CCN(CC(C)O)CC1 (stereo unspecified)
Percent Effect (30 µM): 14.79%

COc1cccc(CNCC2CCN(CC(C)O)CC2)c1OC (stereo unspecified)
Percent Effect (30 µM): -4.893%

Cc1ncccc1CNCC1CCN(CC(O)c2ccccc2)CC1 (stereo unspecified)
Percent Effect (30 µM, 30.03 µM): 43.15%

Cc1noc(C)c1CNCC1CCN(CC(O)c2ccccc2)CC1 (stereo unspecified)
Percent Effect (30 µM, 30.03 µM): 48.93%

CCOc1ccc(NC(=O)N2CCNC(=O)C2)c(C(F)(F)F)c1
Percent Effect (30.3 µM, […]): -5.154%

c1ccc(OCCCN2CCOC(CNc3cccnn3)C2)cc1 (stereo unspecified)
Percent Effect (30 µM): 30.1%

CCc1nnc(CN(C)C(=O)C(CC)n2c(CC)nc3ccccc32)o1 (stereo unspecified)
Percent Effect (30.3 µM, […]): 37.19%

CC(=O)N1CC(=O)N(c2cnn(C)c2)CC12CCN(Cc1ccco1)C2 (stereo unspecified)
Percent Effect (30.3 µM, […]): 8.312%

CC(c1nc(C(C)(C)C)no1)N1CCN(C(=O)CN2CCOCC2)CC1 (stereo unspecified)
Percent Effect (30.3 µM, […]): 24.72%

CSC(C)(C)CNC(=O)NC1CCC1
Percent Effect (30.3 µM, […]): -4.731%

COc1ccccc1NC(=O)NCc1nnc(SC)n1C
Percent Effect (30.3 µM, […]): 56.86%

CSc1nnc(CNC(=O)Nc2ccccc2F)n1C
Percent Effect (30.3 µM, […]): 17.43%

CCc1ccccc1NC(=O)NCc1nnc(SC)n1C
Percent Effect (30.3 µM, […]): 23.33%

O=C(c1cnc2ccc(Cl)cc2c1NCc1ccco1)N1CCCCC1
Percent Effect (30.3 µM, […]): -0.01015%

Cc1nc(C)n(CC2CCCCN2CCOc2ccc(C#N)cc2)n1 (stereo unspecified)
Percent Effect (30 µM): 19.26%

COC(=O)NC1(C(=O)Nc2ccc(-c3ncc[nH]3)cc2)CCCC1
Percent Effect (30.3 µM, […]): 26.54%

CCc1noc(C2CCCCN2C(=O)c2cc(C)oc2C)n1 (stereo unspecified)
Percent Effect (30.3 µM, […]): -92.24%

Cc1ccc(C(=O)N2CCC3(CC2)COC(COc2ccccn2)C3)o1.O=C(O)C(F)(F)F (stereo unspecified)
Percent Effect (30 µM, 30.03 µM): -68.01%

Cc1ccc(C(=O)N2CCC3(CC2)COC(COc2cccnc2)C3)o1.O=C(O)C(F)(F)F (stereo unspecified)
Percent Effect (30.3 µM, […]): 59.81%

CCS(=O)(=O)N1CCC2(CC1)COC(COc1cccnc1)C2.O=C(O)C(F)(F)F (stereo unspecified)
Percent Effect (30.3 µM, […]): 15.1%

Cc1ccc(N2CCCC(NCC(=O)NC3CCOCC3)C2)nn1 (stereo unspecified)
Percent Effect (30 µM, 30.03 µM): 24.15%

CCc1nc(C2CCCN(c3nccc(N4CCCC4)n3)C2)no1 (stereo unspecified)
Percent Effect (30.3 µM, […]): 4.333%

CC(C)CCN1CC[C@H](c2nnc(Cc3c[nH]c4ccccc34)o2)C1
Percent Effect (30.3 µM, […]): 31.19%

CCOc1ccc(CN2CCC(c3nc(C)cc(C)n3)C2)cc1CO (stereo unspecified)
Percent Effect (30.3 µM, […]): 20.63%

Cc1nc(-c2cc(F)c3c(c2)CC(CN)O3)c[nH]1 (stereo unspecified)
Percent Effect (30.3 µM, […]): 25.07%

COc1cccnc1-c1ccc(F)c2c1OC(CN)C2 (stereo unspecified)
Percent Effect (30.3 µM, […]): -22.62%

COc1c(F)cc(-c2cccc3c2OC(CN)C3)cc1F (stereo unspecified)
Percent Effect (30.3 µM, […]): 78.5%

NCC1Cc2cccc(-c3ccc(O)c(F)c3)c2O1 (stereo unspecified)
Percent Effect (30.3 µM, […]): 31.37%

COc1cc(C)c(-c2ccc(F)c3c2OC(CN)C3)cc1C (stereo unspecified)
Percent Effect (30.3 µM, […]): 82.34%

COc1cc(-c2ccc(F)c3c2OC(CN)C3)cc(OC)c1OC (stereo unspecified)
Percent Effect (30.3 µM, […]): 19.84%

COc1ccc(-c2cccc3c2OC(CN)C3)cc1F (stereo unspecified)
Percent Effect (30.3 µM, […]): 82.3%

NCC1Cc2cccc(-c3nccc(N4CCC(O)CC4)n3)c2O1 (stereo unspecified)
Percent Effect (30.3 µM, […]): 19.12%

COc1cc(OC)cc(-c2cccc3c2OC(CN)C3)c1 (stereo unspecified)
Percent Effect (30.3 µM, […]): 81.48%

COc1cc(-c2cccc3c2OC(CN)C3)cc(OC)c1OC (stereo unspecified)
Percent Effect (30.3 µM, […]): 39.45%

COc1cc(-c2cccc3c2OC(CN)C3)ccc1O (stereo unspecified)
Percent Effect (30.3 µM, […]): 33.17%

Cc1nc(-c2cc(Cl)cc3c2OC(CN)C3)c[nH]1 (stereo unspecified)
Percent Effect (30.3 µM, […]): 27.22%

Cn1cnnc1C1CCCN(C(=O)c2cc(Cl)c(Cl)n2C)C1 (stereo unspecified)
Percent Effect (30 µM): 16.78%

Cc1ccc(N2CCCC(NCc3ccc4c(c3)OCCO4)C2)nn1 (stereo unspecified)
Percent Effect (30.3 µM, […]): -12.27%

CCCNC(=O)CCC(=O)N1CCC(c2n[nH]c(C3CC3)n2)CC1
Percent Effect (30.3 µM, […]): -11.33%

O=C1CCN(C(=O)NCc2ccccc2Oc2ccccc2)CCN1
Percent Effect (30.3 µM, […]): -11.56%

COc1ccc(CN2CCn3cc(CNC(=O)CC4CC4)nc3C2)cc1.O=C(O)C(F)(F)F
Percent Effect (30.3 µM, […]): -3.07%
